The text below walks through data of the supplement of paper PMC6555819.

What all share (assay): PBM binding z-score (relative to random genomic background probes); higher = stronger binding; sequences stand for … in GC…GCGATTGACAGCGTAGAATGAAGG
Assay [1] concerns FXR:RXRa (NR concentration 270 nM, RXRa partner concentration 90 nM). In outline:
(§1)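 Each nuclear receptor dimer, without ligand, was incubated for 1 h on custom Agilent 4×180K protein-binding microarrays. Binding was detected with antibodies against each partner (one per run), and scanned fluorescence was regression-normalized. The binding z-scores are referenced to random human genomic background probes.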

Assay [2] has as its system LXRa:RXRa (NR concentration 270 nM, RXRa partner concentration 90 nM). In outline: as §1
Assay [3] concerns LXRa homodimer (NR concentration 270 nM). In outline: as §1
The subject of assay [4] is LXRb:RXRa (NR concentration 270 nM, RXRa partner concentration 90 nM). In outline: as §1
Assay [5] concerns LXRb homodimer (NR concentration 270 nM). In outline:
as §1

Assay [6] deals with PPARa:RXRa (NR concentration 270 nM, RXRa partner concentration 90 nM). In outline: as §1
In assay [7] the test system is PPARg:RXRa (NR concentration 180 nM, RXRa partner concentration 90 nM). In outline: as §1
The test system of assay [8] is PPARg:RXRa 270nM:90nM, anti-RXR (NR concentration 270 nM, RXRa partner concentration 90 nM). In outline: as §1
Assay [9] relates to PPARg:RXRa 30nM:10nM, anti-RXR (NR concentration 30 nM, RXRa partner concentration 10 nM). In outline: as §1
The subject of assay [10] is PPARg:RXRa 90nM:30nM, anti-RXR (NR concentration 90 nM, RXRa partner concentration 30 nM). In outline:
as §1

Assay [11] has as its system PPARg:RXRa DBDmut IVT, anti-RXR (DBD mutation: RXRa K156A/R161A, NR concentration 270 nM, RXRa partner concentration 90 nM). In outline: as §1
Assay [12] deals with PPARg:RXRa IVT, anti-PPARg (NR concentration 270 nM, RXRa partner concentration 90 nM). In outline:
as §1

For assay [13], the system named is PPARg DBDmut:RXRa IVT, anti-PPARg (DBD mutation: PPARg1 K132A/R137A, NR concentration 270 nM, RXRa partner concentration 90 nM). In outline:
as §1

In assay [14] the test system is PPARg DBDmut IVT, anti-PPARg (DBD mutation: PPARg1 K132A/R137A, NR concentration 270 nM). In outline:
as §1

The test system of assay [15] is PPARg homodimer (NR concentration 180 nM). In outline:
as §1

Assay [16] has as its system PXR:RXRa (NR concentration 270 nM, RXRa partner concentration 90 nM). In outline:
as §1

The subject of assay [17] is PXR homodimer (NR concentration 270 nM). In outline:
as §1

The test system of assay [18] is RARa:RXR (NR concentration 270 nM, RXRa partner concentration 90 nM). In outline:
as §1

In assay [19] the test system is RARa homodimer (NR concentration 270 nM). In outline:
as §1

For assay [20], the system named is RARb:RXRa (NR concentration 270 nM, RXRa partner concentration 90 nM). In outline:
as §1

For the sequence TAGCCTAGCTCATTGGGCCAGTATAGTACGCATC, the PBM binding z-score in assay [1] was -0.7; in [2], -0.917; in assay [3] it was -0.393; in assay [4], -0.751; in assay [5] it was -0.9; in assay [6], -0.564. The PBM binding z-score was 0.238 in assay [7]; -0.576 in assay [8]; -0.321 in [9]; -0.323 in assay [10]; 0.043 in [11]; -0.244 in [12]. Also, the PBM binding z-score is -0.824 in [13]; -1.08 in [14]; -1.36 in assay [15]; -0.795 in [16]; -0.368 in assay [17]; -0.451 in [18]. Moreover, the PBM binding z-score in assay [19] was -1.17; in assay [20] it was -0.719.
Regarding AGAATGAGGTTAAGAGCAGGGAAACAGAATACAT, the PBM binding z-score is 2.07 in assay [1]; 1.9 in assay [2]; -0.281 in assay [3]; 1.52 in [4]; -0.266 in assay [5]; 3.4 in [6]. For the same sequence, the PBM binding z-score turned out to be 1.98 in [7]; 2.15 in [8]; 0.589 in assay [9]; 1.22 in [10]; 2.72 in assay [11]; 2.37 in assay [12]. The PBM binding z-score turned out to be 0.618 in assay [13]; 0.293 in assay [14]; 0.456 in assay [15]; 1.09 in [16]; 0.121 in assay [17]; 1.69 in [18]. The PBM binding z-score in assay [19] was -0.0125; in [20], 1.71.
In the case of TCTCGTAGGACACGAAAGGTCAGAGCTCGACATC, the PBM binding z-score in [1] worked out at 3.08; in assay [2], 3.85; in [3] it was 2.58; in [4], 3.39; in assay [5], 0.134; in [6] it was 3.58. In addition, the PBM binding z-score in [7] stood at 1.24; in [8], 2.98; in assay [9], 2.7; in assay [10], 2.81; in [11], 1.81; in assay [12], 1.71. Also, the PBM binding z-score in [13] was -0.191; in assay [14], 0.17; in assay [15], 3.44; in assay [16] it was 3.94; in assay [17], 0.393; in assay [18] it was 4.37. Further, the PBM binding z-score in assay [19] was 1.1; in [20] it was 4.02.
CACACAGGGTCAGCTAGGCCAGAGTAGGGACGGC: the PBM binding z-score is 4.77 in assay [1]; 2.64 in [2]; -0.0558 in assay [3]; 2.18 in assay [4]; 0.152 in assay [5]; 4.32 in assay [6]. Further, the PBM binding z-score came to 3.21 in assay [7]; 2.62 in assay [8]; 0.502 in assay [9]; 1.62 in [10]; 0.553 in assay [11]; 2.09 in assay [12]. For the same sequence, the PBM binding z-score amounted to 0.463 in assay [13]; 0.562 in [14]; 2.14 in assay [15]; 2.06 in assay [16]; 0.13 in assay [17]; 3.32 in assay [18]. The results for the PBM binding z-score in assay [19] and in assay [20] were 0.53 and 4.09, respectively.
In the case of ACTATTAGTTGACTTAGGGCAACAGATACGACGC, the PBM binding z-score was 0.0788 in assay [1]; 0.0659 in assay [2]; 0.494 in assay [3]; 0.0147 in [4]; 0.162 in [5]; -0.0178 in assay [6]. The PBM binding z-score in assay [7] is 0.94; in assay [8], 0.32; in [9] it was 0.494; in assay [10], 0.163; in assay [11] it was 0.146; in assay [12], 0.696. For the same sequence, the PBM binding z-score in [13] was 1.18; in [14], 1.49; in [15] it was 0.262; in assay [16], 0.159; in assay [17], 0.123; in [18] it was 0.356. The PBM binding z-score was 0.66 in assay [19] and 0.851 in assay [20].
Regarding CAAACTAGGTCAAGCTCAAAGTCGGTTTGTGCCA, the PBM binding z-score was 4.15 in assay [1]; 2.87 in [2]; 0.38 in assay [3]; 1.86 in [4]; 0.134 in [5]; 4.98 in assay [6]. The PBM binding z-score in assay [7] stood at 7.79; in assay [8] it was 7.36; in assay [9], 4.77; in assay [10], 7.27; in assay [11], 8.39; in [12] it was 8.97. Also, the PBM binding z-score was 4.04 in [13]; 1.47 in assay [14]; 1.52 in assay [15]; 1.38 in [16]; -0.401 in assay [17]; 2.52 in assay [18]. Moreover, the PBM binding z-score was 0.322 in assay [19] and 4.33 in assay [20].
